Rows were chosen to be rich in hits. Some 2.9% of all compounds tested hit in one or more screens of this group.
ATXN2 expr inh: inhibitors of ATXN2 expression. AID 1745845. HEK-293 ATXN2-luciferase reporter, luminescence, 24 h. Potency, µM (series often up to 57 µM), hits mostly inhibitors. actives 0.72% (n = 360,000); further: nearly all actives have a fitted effect of over 55% in size
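ATXN2-luciferase reporter cells (luciferase flanked by upstream and downstream ATXN2 gene portions) were treated 24 h at 37 °C with compounds at up to 57 uM. SteadyGlo luminescence gave expression; GF-AFC fluorescence gave viability.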
S2 tox: viability counter-screen for ATXN expression inhibitors; Potency, µM (highest dose often 56.7 µM), actives largely listed as cytotoxic; S2 cells (HEK-293 line with an ATXN2-luciferase reporter) viability, CellTiter-Fluor protease fluorescence, 24 h; actives 0.49% (n = 400,000); further: nearly all actives have a fitted effect of over 40% in size
Nrf2 activator: Nrf2 pathway activation; Potency, µM (titrated, usually from 46.1 µM), actives largely listed as activators; AREc32 ARE-luciferase reporter (MCF7-derived line), luminescence, 24 h; actives 0.31% (n = 410,000); further: nearly all actives have a fitted effect of over 65% in size
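For detection, Steady-Glo was added and plates sat 30 min at RT; before that, AREc32_Fluc cells grown overnight in OPTI-MEM/5% FBS had been treated with 23 nL compound for 24 hr at 37 deg C.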
A549 tox: counter-screen for Nrf2 inhibitors: cytotoxicity in A549 cells; A549 ARE-Fluc cells, CellTiter-Fluor viability, 18-24 h; Potency, µM (top dose mostly 46 µM), most hits filed as inhibitors; actives 0.16% (n = 390,000)
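A549 ARE_Fluc cells in 5% FBS OPTI-MEM were exposed to compounds in concentration-response for 18-24 h at 37 deg C. Viability was read by CellTiter-Fluor fluorescence (Ex 405/Em 525) after 30 min, before the luciferase read.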
Nrf2 block: blocks Nrf2 signaling; A549 ARE-Fluc reporter, luciferase luminescence, 18-24 h; Potency, µM (top dose mostly 46 µM), hits mostly inhibitors; actives 2.1% (n = 360,000); AID 504444; further: nearly all actives have a fitted effect of over 60% in size
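Quantitative HTS in A549 cells stably bearing an antioxidant response element-firefly luciferase construct. Inhibition of Nrf2-driven transcription was scored by luminescence after 18-24 h of compound exposure at 37 °C.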
Hits are given with their value; [ ] = remark or other dose. The call rests on the fitted dose curve; in most records, active means well fitted curve in the direction sought with a large enough effect; inconclusive means small, poorly fitted or top-dose-only effect, or another doubt; inactive means no such curve, though single readings can be large; an effect the other way counts as inactive or inconclusive.

COc1ccc(-c2cc3nc(C)n(N)c(=O)c3s2)cc1 was read as S2 tox inactive, Nrf2 activator inactive, A549 tox inactive and Nrf2 block 6.5µM.
Screening O=C(Nc1nnc(-c2ccccc2Cl)o1)c1ccco1 returned ATXN2 expr inh inactive, S2 tox inactive, Nrf2 activator 13µM and A549 tox inactive.
CCOc1ccc(C(=O)CC(C(=O)O)N2CCN(Cc3ccccc3)CC2)cc1 (stereo unspecified) was read as ATXN2 expr inh inactive, S2 tox inactive, Nrf2 activator inconclusive, A549 tox inactive and Nrf2 block inactive.
Screening O=C(Cc1ccccc1)Nc1ccc(NC(=O)c2ccco2)nc1 returned ATXN2 expr inh inactive, S2 tox inactive, Nrf2 activator inactive, A549 tox inactive and Nrf2 block inconclusive.
Screening CC(=O)Nc1cc(-c2cccc(C(=O)NCCN(C)C)c2)cn2c(-c3ccc(S(C)(=O)=O)cc3)cnc12 returned ATXN2 expr inh inactive, S2 tox inactive and Nrf2 activator inactive.
Cc1ccc2cc(C#N)c(NCCNC(=S)NCCCN(C)C)nc2c1C was read as S2 tox inconclusive, Nrf2 activator inactive, A549 tox inactive and Nrf2 block inactive.
For CCN(CC)CC(O)c1cccn1-c1ccc(CNC(=O)NC(C)C)cc1 (stereo unspecified) the results were ATXN2 expr inh inactive, S2 tox inactive, Nrf2 activator inactive, A549 tox inactive and Nrf2 block inactive.
`COc1ccccc1/C=C/CN1CCN(Cc2ccc(F)cc2)C(CCO)C1` (stereo unspecified) gave ATXN2 expr inh inactive, S2 tox inactive, Nrf2 activator inactive, A549 tox inactive and Nrf2 block inactive.
`COc1ccc(/C=C/C(=O)OCC(=O)NCc2ccccc2)cc1OC` gave ATXN2 expr inh inactive, S2 tox inactive, Nrf2 activator inactive, A549 tox inactive and Nrf2 block inactive.
O=C(c1ccco1)N1CCC(c2nc3c(nnn3Cc3ccccc3Cl)c(=O)[nH]2)CC1 was read as ATXN2 expr inh inactive, S2 tox inactive, Nrf2 activator inactive, A549 tox inactive and Nrf2 block inactive.
COc1cccc(-c2nnc(NC(=O)c3ccc(S(=O)(=O)N4CCOCC4)cc3)o2)c1 was read as ATXN2 expr inh inconclusive, S2 tox inactive, Nrf2 activator inactive, A549 tox inactive and Nrf2 block 12µM.
Screening Cc1cc2nc(-c3cccc(Br)c3)c(Cc3ccccc3)n2c(C)c1Br returned ATXN2 expr inh inactive, S2 tox inactive and Nrf2 activator 11.2µM.
`COc1ccc(C(=O)N2N=C(c3cccs3)CC2c2ccccc2O)cc1` (stereo unspecified) gave ATXN2 expr inh inactive, S2 tox inconclusive, Nrf2 activator inactive, A549 tox inconclusive and Nrf2 block 18µM.
Screening CCOc1ccccc1-c1nc(-c2ccc(NC(=O)Cc3ccc(OC)cc3)cc2)no1 returned ATXN2 expr inh inconclusive, S2 tox inconclusive, Nrf2 activator inactive, A549 tox inactive and Nrf2 block 20.6µM.
`COc1ccc(NC(=O)N(C)[C@H]2C[C@H]3c4[nH]c5ccc(-c6ccc(OC)cc6)cc5c4CCN3C[C@H]2[C@H](C)O)cc1` gave ATXN2 expr inh 22µM and Nrf2 activator inactive.
Screening COC(=O)c1ccc(-c2ccc(/C=N/N3C(=O)C4C5C=CC(C6CC56)C4C3=O)o2)cc1 (stereo unspecified) returned ATXN2 expr inh inactive, S2 tox inactive, Nrf2 activator inactive, A549 tox inactive and Nrf2 block inconclusive.
`Cc1ccc(C(=O)N/C(=C\c2ccc(-c3ccc(Br)cc3)o2)C(=O)NCCCN(C)C)cc1` gave ATXN2 expr inh 10µM, S2 tox 32µM, Nrf2 activator inactive, A549 tox inconclusive and Nrf2 block inconclusive.
For Cc1cc(NC(=O)CS(=O)(=O)c2cn(Cc3ccccc3Cl)c3ccccc23)no1 the results were ATXN2 expr inh inactive, S2 tox inactive, Nrf2 activator inactive, A549 tox inactive[1.84 µM] and Nrf2 block 26µM.
Screening Cc1ccc(-c2csc(N3CCC[C@@H]3C(=O)NCCn3c(C(F)(F)F)nc4ccccc43)n2)cc1 returned ATXN2 expr inh inconclusive, S2 tox inconclusive, Nrf2 activator inactive, A549 tox inactive and Nrf2 block inconclusive.
Screening CC(C)CC(C(=O)OCC(=O)N1CCN(c2ccccc2)CC1)N1C(=O)c2ccccc2C1=O (stereo unspecified) returned ATXN2 expr inh inactive, S2 tox inactive, Nrf2 activator inactive, A549 tox inactive and Nrf2 block inactive.
`CC(/C=N/NC(=O)Cc1cccs1)=C\c1ccco1` gave Nrf2 activator 14µM, A549 tox inactive and Nrf2 block inactive.
`CC(=O)C1=C(c2ccc(Cl)c(Cl)c2)N(C(C)=O)n2c(C)nnc2S1` gave ATXN2 expr inh 28µM, S2 tox inconclusive, Nrf2 activator inactive and A549 tox inactive.
Cc1cc(-c2ccc(C)c(S(=O)(=O)N3CCN(c4ccc(F)cc4)CC3)c2)on1 was read as ATXN2 expr inh inactive, S2 tox inactive, Nrf2 activator inactive, A549 tox inactive and Nrf2 block 8.2µM.
For COc1ccc(Cl)cc1-c1cc(C(=O)Nc2ccc(C)c(NS(C)(=O)=O)c2)[nH]n1 the results were ATXN2 expr inh 22µM, S2 tox 16µM and Nrf2 activator inactive.
COc1cc(-c2noc(C)c2/C=C/c2ccc(N)cc2)cc(OC)c1OC was read as ATXN2 expr inh inactive, S2 tox inconclusive, Nrf2 activator inactive, A549 tox inactive and Nrf2 block inconclusive.
Screening Cc1ccc(N2CC(c3nc4ccccc4n3CCC3CCCCC3)CC2=O)cc1 (stereo unspecified) returned ATXN2 expr inh inactive, S2 tox inactive, Nrf2 activator inactive, A549 tox inactive and Nrf2 block inactive.
COC(=O)CCCn1c(-c2ccc(C)cc2)c(C)n2c3c(=O)n(C)c(=O)n(C)c3nc12 was read as ATXN2 expr inh inactive, S2 tox inactive, Nrf2 activator inactive, A549 tox inactive and Nrf2 block inactive.
Screening CC(=O)NC1=NN(C(C)=O)C(C)(c2cccs2)S1 (stereo unspecified) returned ATXN2 expr inh inconclusive, S2 tox inactive, Nrf2 activator inactive, A549 tox inconclusive and Nrf2 block inactive.
`C/C(=N/NC(=O)c1cccs1)c1ccco1` gave ATXN2 expr inh inactive, S2 tox inactive, Nrf2 activator 13µM, A549 tox inactive and Nrf2 block inactive.
Screening Cc1ccc(SCC(=O)NC2CCS(=O)(=O)C2)cc1 (stereo unspecified) returned ATXN2 expr inh inactive, S2 tox inactive, Nrf2 activator inactive, A549 tox inactive and Nrf2 block inactive.
Screening Nc1sc(-c2ccccc2)cc1C(=O)N/N=C/c1ccc(Cl)cc1 returned ATXN2 expr inh inactive, S2 tox inactive, Nrf2 activator inactive, A549 tox inactive and Nrf2 block inactive.
For Cc1nc2c(o1)CCc1ccccc1C2N1CCN(C)CC1 (stereo unspecified) the results were ATXN2 expr inh inactive, S2 tox inconclusive, Nrf2 activator inactive, A549 tox inactive and Nrf2 block inactive.

Assay outcomes from PubChem.
